These results are taken from the OligoGym collection.
Also: reference of the scale not given here.

One experiment addresses LRRC45. The experiment can be described thus: pooled miR-30 sensor sort-seq; sequence = guide strand. Particulars: shRNA.
Regarding TTCTGCAGGAAGCTCGCCCTCT, the sensor-assay potency score (higher = more potent) is -0.654.
The same measure, in the same setting: the same measure for TGCAGCTTCCTGCTGCTCCAGC: -1.24; for TAGACTCCCGCTCTGCAGCTTC: -0.306; for TTCAGCTCAGCTGACATGCTGG: -0.387.
On the same count and under the same terms, next, TGAACTTCCGCTCCAACTCGTC: -0.925; ATGCTGGTCATCTCCTGCCTGG: -1.52.

Another experiment concerns the target LRRC8D. The description is as above. Particulars: shRNA.
Sequence TTTGTAAACATTCAGTAGCGGC displayed a sensor-assay potency score (higher = more potent) of -0.948.
Still for that read-out and setting: the same measure for TAACATAACAACAGCTAGGTAA: -0.029.
Same read-out and setting: next, TAAGGTGCCGCAACTCTCGGAG: 0.33; TGATCTTCCACAACAAGCCCGC: -0.444.
On the same count and under the same terms, the same measure for TTAACATAACAACAGCTAGGTA: -0.589.
In turn, TTATGAATGACTAACTTTGTAA yielded a sensor-assay potency score (higher = more potent) of -0.367.
Sequence TTATCCAGGATTGTCATGCTGG displayed a sensor-assay potency score (higher = more potent) of -0.286.
The sequence TTAAGTACAACTCTCGAAGGTT yielded a sensor-assay potency score (higher = more potent) of 0.166.
The same measure, in the same setting: the same measure for TTTTTGAGCAAATACACCCAGG: -0.941; for TATAGATCAAGTCACTATCTTC: -0.519; for TTGTAGCTCACATCTAAGCATC: -1.4.
The same measure, in the same setting: next, TAGCTCACATCTAAGCATCTGA: 0.32.

The next experiment has as its target LSG1. The experiment is described as above. Particulars: shRNA.
In turn, TTGTGTGCAACCAGGAGTCAGT registered a sensor-assay potency score (higher = more potent) of -0.781.
Take TTGTTGAACTCTTACCAACATT: the sensor-assay potency score (higher = more potent) is -1.39.
Same read-out and setting: the same measure for TTGTGTATCTGCCTCTTCTGTG: -0.396; for TTGAACTCTTACCAACATTAGG: -1.3; for TGTGTCTCGTGAACCATCCCTT: 0.477.
Same read-out and setting: the same measure for TTTCGAGCATCTACTATCTGGA: -0.305; for TTGCTTTGTCTATCATCTCTGT: -0.0591.
Still for that read-out and setting: next, TTCTGTTCCTCTTCTAGCCGGA: 0.394; TAATATTAAGTTTTTCAGCTAC: -0.362.
In the case of TGATTGTTGAACTCTTACCAAC, the sensor-assay potency score (higher = more potent) is -1.62.
Same read-out and setting: next, TTGATTGTTGAACTCTTACCAA: -0.2; TAGCTCCTTAAAGAGCTCCAGT: -1.06.

In the next experiment the target is LTA4H. The description is as above. Particulars: shRNA.
For the sequence TATATCTGTCAGATCAACCACA, the sensor-assay potency score (higher = more potent) was 0.143.
In turn, TTGATGAGAAGAGAGATCCTTC had a sensor-assay potency score (higher = more potent) of 0.703.
Still for that read-out and setting: the same measure for TTGATTGAGAACATCAACCTTA: 0.904.
Sequence TTTGACTTCTTGTCCATTGATC yielded a sensor-assay potency score (higher = more potent) of -0.618.
TTTCACAGAAGGAGTGTCCTGA: the sensor-assay potency score (higher = more potent) was 0.561.
The same measure, in the same setting: next, TAAACTTCATTCTTCCTTGTTC: 0.185.
The same measure, in the same setting: next, TTTTTCTATTGTAAGGTCCTTT: 0.0919.
Sequence TTTGTATCCAAAACCAGGCTGC returned a sensor-assay potency score (higher = more potent) of 0.416.
Same read-out and setting: the same measure for TTCATGTGCAATGACATTGGAG: -0.277; for TGTAACTTTGTCTTTCTCCAAG: -0.956.
